Data taken from PubChem BioAssay (NCATS).
Records with an inconclusive call do not appear. A call without a number means that no potency is given here. Activity calls are given as the source filed them. Calls come from the whole dose curve; as a rule, active = well fitted inhibition curve with a large enough effect; inconclusive = small, poorly fitted or top-dose-only effect; inactive = flat fitted curve, though single readings scatter.
Potency is the fitted concentration of half-maximal effect.

The compounds below were run on MCC-26 (assay: qHTS assay to identify novel small-molecules to repurpose for Merkel cell carcinoma treatment (AID 1296009; note: nearly all actives have a fitted effect of over 60% in size)). Conditions: MCC and control cell lines, CellTiter-Glo viability, 72 h; series mostly up to 46 µM.
From the text: MCC is a rare and aggressive neuroendocrine skin cancer with limited treatment options. Approximately 80% of MCCs have the Merkel cell polyomavirus (MCPyV) DNA integrated into the host genome (virus-positive: VP-MCC) and viral oncogenes drive oncogenesis. The remaining MCCs are virus-negative (VN-MCC) and are caused by UV mutagenesis. To identify novel treatments for VP-MCC and/or VN-MCC we screened three VP-MCC cell lines (WAGA, MKL-1, MKL-2), three VN-MCC cell lines (MCC-13, MCC-26, UISO), and four immortalized, non-transformed control cell lines (HaCaT, HEK293T, CRL7250, NIH-3T3) against ~2,400 compounds in the NCGC Pharmaceutical Collection (NPC) and ~1,900 compounds in the Mechanism Interrogation PlatE (MiPE). Using cell viability as a readout (CellTiter-Glo assay) we found both overlapping and distinct drugs that can be repurposed for the treatment of VP-MCC and VN-MCC.
A high-throughput screen was conducted in 1536-well white flat bottom plates (Corning) on a Kalypsys robotic system. Cell lines WAGA, MKL-1, MKL-2, MCC-13, MCC-26, UISO, HaCaT, HEK293T, CRL7250, and NIH-3T3 were screened against 2 small molecule annotated drug libraries NPC and MIPE in dose response (8 and 11 pt. respectively) measuring cell viability after 72 hours of incubation. […] A 1,536 pintool (Kalypsys) was used to transfer 23 nL of compound in DMSO to the 1,536-well assay plates. After 72 hr incubation at 37 degree celsius, 2.5 uL of CellTiter-Glo (Promega) was dispensed into each well using a BiorapTR. Plates were incubated at room temperature for 10 min, transferred to a ViewLux (PerkinElmer) and the luminescence was recorded using an exposure time of 2 seconds. Relative luminescence units (RLUs) were normalized to in-plate controls (no cells as a positive (cytotoxicity) control, DMSO as negative control) and the normalized data was processed using NCATS in-house software.
With `C[C@H](NCc1ccc2c(c1)nc(NC(=O)c1ccc(-c3cn[nH]c3)s1)n2CCc1ccccc1)C(C)(C)C` the Potency was 10.5 µM (active). `C[N+]1(C)[C@@H]2C[C@@H](OC(=O)C(O)(c3cccs3)c3cccs3)C[C@H]1[C@@H]1O[C@@H]12` was tested, and the Potency was “inactive”. For `CN1CCc2c(c3ccccc3n2Cc2ccc(C(=O)NO)cc2)C1`, the Potency was “inactive”. In the case of `CC(C)c1cnn2c(NCc3ccccc3)cc(NCCCCCCN)nc12`, the Potency is reported as “inactive”. In the case of `CC(=O)[C@]1(O)Cc2c(O)c3c(c(O)c2[C@@H](O[C@H]2C[C@H](N)[C@@H](O)[C@H](C)O2)C1)C(=O)c1ccccc1C3=O`, the Potency is reported as 1.32 µM (active). With `CC(C)[C@H](CO)Nc1nc(Nc2cccc(Cl)c2)c2ncn(C(C)C)c2n1` the Potency was “inactive”. In the case of `CC(C)N1[N]C(=C2C=c3cc(O)ccc3=N2)c2c(N)ncnc21`, the Potency is reported as 14.8 µM (active). For `OCc1ccccc1O[C@@H]1O[C@H](CO)[C@H](O)[C@H](O)[C@H]1O`, the Potency was “inactive”. For `C[C@]12CCC(=O)C=C1[C@@H]1CC1[C@H]1[C@H]3[C@@H]4C[C@H]4[C@@]4(CCC(=O)O4)[C@@]3(C)CC[C@H]12` (stereo not given in full), the Potency was “inactive”. For `C=CC1=C(C(=O)O)N2C(=O)[C@@H](NC(=O)C(=NO)c3csc(N)n3)[C@H]2SC1`, the Potency was “inactive”. `NC(=O)c1cccc(-c2cccc(OC(=O)NC3CCCCC3)c2)c1` was tested, and the Potency was “inactive”. For `O=c1c(O)c(-c2ccc(O)c(O)c2)oc2cc(O)ccc12`, the Potency was “inactive”. For `CC(=O)ON=C1C(c2c(O)[nH]c3cc(Br)ccc23)=Nc2ccccc21`, the Potency was “inactive”. With `C[C@@H]1[C@H](C)CC[C@]2(C(=O)O)CC[C@]3(C)C(=CC[C@@H]4[C@@]5(C)C[C@@H](O)[C@H](O)[C@@](C)(CO)[C@H]5CC[C@]43C)[C@@H]12` the Potency was “inactive”. In the case of `c1cc(CN2CCCNCCNCCCNCC2)ccc1CN1CCCNCCNCCCNCC1`, the Potency is reported as “inactive”. `N[C@H]1CN(c2c(F)cc3c(=O)c(C(=O)O)cn(C4C[C@@H]4F)c3c2Cl)CC12CC2` (stereo not given in full) was tested, and the Potency was “inactive”. `O=C(C[C@@H]1CC=CCCC(=O)O[C@H](c2ccccc2)CNC1=O)NCc1ccc(Cl)cc1` was tested, and the Potency was “inactive”. In the case of `CC(C)C[C@H](NC(=O)CNC(=O)c1cc(Cl)ccc1Cl)B1OC(=O)CC(CC(=O)O)(C(=O)O)O1` (stereo not given in full), the Potency is reported as 0.59 µM (active). For `Cn1cc(CNCC2CCN(c3ncc(C(=O)NO)cn3)CC2)c2ccccc21`, the Potency was 0.59 µM (active). `Cc1ccccc1C(=O)Nc1ccc(C(=O)N2CCCC(O)c3cc(Cl)ccc32)c(C)c1` (stereo not given) was tested, and the Potency was “inactive”. With `O=C(NCc1ccccc1)[C@H](Cc1ccccc1)NC(=O)[C@@H]1O[C@@H]1C(=O)NCCc1ccc(O)cc1` the Potency was “inactive”. With `CCc1cc(C(C)=NOCc2ccc(C3CCCCC3)c(C(F)(F)F)c2)ccc1CN1CC(C(=O)O)C1` the Potency was “inactive”. With `CCS(=O)(=O)Nc1ccc2[nH]c(O)c(C(=Nc3ccc(CN4CCCCC4)cc3)c3ccccc3)c2c1` the Potency was 1.48 µM (active). `Nc1ccn(C[C@@H](CO)OCP(=O)(O)O)c(=O)n1` was tested, and the Potency was “inactive”. With `CCN(C(=O)c1c(O)c2c(Cl)cccc2n(C)c1=O)c1ccccc1` the Potency was “inactive”. For `COc1cc2c(cc1O)CCC1C2CC[C@@]2(C)C1CC[C@@H]2O` (stereo not given in full), the Potency was “inactive”. With `Cc1cnc(NC(=O)Nc2cc(Br)c(C)cc2OC[C@@H]2CNCCO2)cn1` the Potency was “inactive”. `N#Cc1cc(NC(=O)Nc2nnc(-c3ccncc3)s2)ccc1-c1cn[nH]c1` was tested, and the Potency was “inactive”. For `CC(C)(C)[N+]([O-])=Cc1ccc(S(=O)(=O)O)cc1S(=O)(=O)O`, the Potency was “inactive”. `Cn1cc(C[C@@H](N)C(=O)O)c2ccccc21` was tested, and the Potency was “inactive”. `CCC[C@H]1C[C@H](C(=O)N[C@@H]([C@@H]2O[C@@H](SC)[C@@H](O)[C@@H](O)[C@@H]2O)[C@H](C)Cl)N(C)C1` was tested, and the Potency was “inactive”. In the case of `Cc1noc(-c2ccc(CSCCC(=O)O)cc2)c1NC(=O)OC(C)c1ccccc1Cl` (stereo not given), the Potency is reported as “inactive”. For `CC1=C(C(=O)Nc2cc3cn[nH]c3cc2F)C(c2ccc(Cl)cc2F)N=C(c2ccnc(Cl)c2)N1` (stereo not given), the Potency was “inactive”. In the case of `CCN(CC)CCCCNc1ncc2c(n1)N(C)C(=O)N(c1c(Cl)c(OC)cc(OC)c1Cl)C2`, the Potency is reported as “inactive”. In the case of `CCCCC(=O)O[C@]1(C(=O)CO)[C@@H](C)C[C@H]2[C@@H]3CCC4=CC(=O)C=C[C@]4(C)[C@@]3(F)[C@@H](O)C[C@@]21C`, the Potency is reported as “inactive”. In the case of `CC(=O)O[C@H]1C[C@@H]2CC[C@H]3[C@H]4C[C@H]([N+]5(C)CCCCC5)[C@@H](OC(C)=O)[C@@]4(C)CC[C@@H]3[C@@]2(C)C[C@H]1[N+]1(C)CCCCC1`, the Potency is reported as “inactive”. For `CC(C)(O)CC[C@@H](O)[C@](C)(O)[C@H]1CC[C@@]2(O)C3=CC(=O)[C@@H]4C[C@@H](O)[C@@H](O)C[C@]4(C)[C@@H]3CC[C@]12C`, the Potency was “inactive”. `CCOC(=O)C=C[C@H](C[C@@H]1CCNC1=O)NC(=O)[C@@H](CC(=O)[C@@H](NC(=O)c1cc(C)on1)C(C)C)Cc1ccc(F)cc1` was tested, and the Potency was “inactive”. With `C[C@H]1COc2c(N3CCN(C)CC3)c(F)cc3c(=O)c(C(=O)O)cn1c23` the Potency was “inactive”. `CCCCCCCCc1ccc(CCC(N)(CO)CO)cc1` was tested, and the Potency was “inactive”.
